The list is not random: actives were taken first. Their share in the collection is about 5.3%.
JMJD2A Tudor inh – blocks the human JMJD2A Tudor domain; O75164; Potency, µM (series often up to 114 µM), for inactives: at the top dose activity change, negative = inhibition, usual class: inhibitors; AID 504339; actives 4.4% (n = 390,000); AlphaScreen JMJD2A-Tudor / H3K4me3 peptide binding; also: potency is read from the fitted curve at half-maximal effect; % is scaled to controls: 0 for no effect and ±100 for the full control effect; nearly all actives have a fitted effect of over 50% in size
CtBP-E1A blk – inhibitors of CtBP/E1A interaction; AlphaScreen GST-E1A/His-CtBP binding, 1536-well; active compounds read low; activity change, % (no concentration beside the values); actives 0.49% (n = 340,000); AID 651724; in the data active = activity change below about -65%; inconclusive = mostly about -30% to -63%; also: % is scaled to controls: 0 for no effect and ±100 for the full control effect
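Steps: dispense buffer (Tris pH 8.0, NaCl 300 mM, TCEP 1 mM, BSA, Tween 20); add 5X protein mix (GST-E1A, His-CtBP, 125 nM each); pin 23 nL compound; 2 h at 37 °C, dark; add 5X beads (50 ug/mL); 1 h; read.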
Six1-Eya2 inh – blocks human Six1 binding to Eya2 | Q15475+O00167 | AlphaScreen GST-Six1/His-Eya2 binding, biochemical; active compounds read low | activity change, % (concentration not given with the values) | actives 0.56% (n = 360,000) | AID 651725; in the data active = activity change below about -65%; inconclusive = mostly about -30% to -63%; also: % is scaled to controls: 0 for no effect and ±100 for the full control effect
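Six1/Eya2 binding was read as AlphaScreen signal after compounds were pinned into GST-Six1 plus His-tagged Eya2 (5X stock 250/500 nM) in pH 8.0 Tris/NaCl/TCEP buffer, beads added, then incubated 1 h, 37 C, dark.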
TDP1 inh – blocks human tyrosyl-DNA phosphodiesterase 1; Q9NUW8; recombinant TDP1, AlphaScreen DNA substrate cleavage; Potency, µM (titrated, usually from 130 µM), without a hit: top-dose activity change, negative = inhibition, usual class: inhibitors; actives 0.28% (n = 350,000); AID 485290; also: potency is read from the fitted curve at half-maximal effect; % is scaled to controls: 0 for no effect and ±100 for the full control effect; nearly all actives have a fitted effect of over 40% in size
Target sequence (Q9NUW8 whole entry, looked up): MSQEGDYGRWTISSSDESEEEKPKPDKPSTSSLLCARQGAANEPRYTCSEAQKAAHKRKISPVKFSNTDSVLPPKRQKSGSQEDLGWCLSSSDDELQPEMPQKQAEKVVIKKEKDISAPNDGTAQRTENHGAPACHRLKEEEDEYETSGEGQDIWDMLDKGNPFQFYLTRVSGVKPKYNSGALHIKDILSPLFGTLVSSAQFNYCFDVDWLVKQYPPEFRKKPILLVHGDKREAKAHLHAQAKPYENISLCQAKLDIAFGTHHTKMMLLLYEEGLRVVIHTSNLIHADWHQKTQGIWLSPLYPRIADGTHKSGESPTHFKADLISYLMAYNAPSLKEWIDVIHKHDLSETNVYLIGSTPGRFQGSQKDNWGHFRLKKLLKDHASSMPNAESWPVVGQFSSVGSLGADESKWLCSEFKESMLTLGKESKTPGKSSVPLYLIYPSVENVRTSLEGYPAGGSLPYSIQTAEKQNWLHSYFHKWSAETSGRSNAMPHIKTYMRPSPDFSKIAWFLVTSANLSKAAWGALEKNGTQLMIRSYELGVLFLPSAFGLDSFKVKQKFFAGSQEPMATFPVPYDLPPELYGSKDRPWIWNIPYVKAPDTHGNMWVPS
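Recombinant E. coli-expressed Tdp1 (1 nM) preincubated with compound 15 min at RT, then 5'-biotin/3'-phosphotyrosine-FITC DNA substrate (15 nM) added for 5 min. AlphaScreen beads (10 ug/ml) added, 10 min RT; tyrosine-FITC cleavage read as signal loss.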
BAZ2B inh – blocks human BAZ2B; AlphaScreen BAZ2B-H3K14Ac peptide displacement; Potency, µM (top dose mostly 114 µM), for the others: at the highest dose activity change, negative = inhibition, usual class: inhibitors; actives 4.4% (n = 360,000); AID 504333; also: potency is read from the fitted curve at half-maximal effect; % is scaled to controls: 0 for no effect and ±100 for the full control effect; nearly all actives have a fitted effect of over 60% in size
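Multi-concentration screen (max 110 uM) measuring displacement of acetylated histone H3 peptide from BAZ2B by AlphaScreen, using 50 nM protein, 50 nM peptide and 10 ug/mL streptavidin donor plus Ni-chelate acceptor beads.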
HP1b chromo inh – blocks HP1-beta chromodomain binding to methylated histone tails. AID 540317. Potency, µM (highest dose often 114 µM), for inactives: top-dose activity change, negative = inhibition, actives largely listed as inhibitors. AlphaScreen HP1-beta / biotin-H3K9me3 peptide binding. actives 0.56% (n = 390,000). P83916; also: potency is read from the fitted curve at half-maximal effect; nearly all actives have a fitted effect of over 70% in size
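Compound inhibition of the preformed complex between 50 nM HP1-beta and 50 nM biotinylated H3K9me3 peptide was read by AlphaScreen. Buffer was PBS pH 7.4 with 0.01% Tween-20. Incubations ran 30 min at room temperature, with 10 ug/mL donor/acceptor beads.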
* hit, by the source's call; ? = inconclusive; . = no result given; [ ] = another dose, or the depositor's remark. Unless noted, calls follow the shape of the dose curve; as a rule, active = well fitted inhibition curve with a large enough effect; inconclusive = small, poorly fitted or top-dose-only effect; inactive = no such curve, though single readings can be large or run the other way.

SMILES	JMJD2A Tudor inh	CtBP-E1A blk	Six1-Eya2 inh	TDP1 inh	BAZ2B inh	HP1b chromo inh
Cc1cc(Cl)c(OCCOCCN2CCCC(C)C2)c(Br)c1 (stereo not drawn)	?	3	-9	0%	56µM*	6%
COc1ccc(/C=C(/C#N)C(=O)Nc2ccc(O)cc2)cc1C(=O)O	-16%	.	?	5%	-15%	19%
CN(C)C(CNc1ccc(C(F)(F)F)cc1[N+](=O)[O-])c1ccccc1 (stereo not drawn)	35µM*	-29	?	20%	8.9µM*	45µM*
NNc1nc2ccc(F)cc2s1	?	-1	-23	8%	45µM*	-38%
COc1ccc(-c2ccc(=O)n(CC(=O)NCc3ccco3)n2)cc1	?	1	0	-11%	?	0%
COc1ccc(-c2csc(N3CCN(c4cc5c(cc4Cl)nc(-c4ccncc4)n5CCOCCO)CC3)n2)cc1	-23%	.	17	.	50µM*	21%
O=C(/C(=C/O)N=Nc1cccc(C(F)(F)F)c1)c1ccccc1	45µM*	2	-3	-3%	25µM*	?
CCN(Cc1ccccc1)S(=O)(=O)c1ccccc1Br	73%	38	44	-15%[56.1 µM]	.	186%
NS(=O)(=O)c1ccc(NC(=S)NC(=O)c2ccco2)cc1	25µM*	19	0	0%	-20%	6%
COc1ccc(C=NNC(=O)c2ccccc2NS(=O)(=O)c2cccs2)cc1O	-14%	-15	-22	1%	.	41%
S=c1[nH]nc(COc2ccccc2)n1/N=C/c1ccc(Cl)c(Cl)c1	?	-4	-3	.	-15%	?
CC(C)(C)c1ccc(-c2n[nH]c(=S)n2Cc2ccccc2)cc1	-4%	-3	-10	.	-11%	30%
COc1ccc(-c2cn3cc(C)ccc3n2)cc1F	20µM*	-4	-5	-2%	?	-16%
CC(C)CC(NC(=O)C(COC(C)(C)C)NC(=O)C(Cc1ccc(O)cc1)NC(=O)C(CO)NC(=O)C(Cc1c[nH]c2ccccc12)NC(=O)C(Cc1cnc[nH]1)NC(=O)C1CCC(=O)N1)C(=O)NC(CCCN=C(N)N)C(=O)N1CCCC1C(=O)NNC(N)=O (stereo not drawn)	.	.	.	14%	.	.
Clc1ccc(-c2nnc(-c3ccco3)nc2N2CCCCC2)cc1	45µM*	-22	-12	7%	50µM*	-18%
Cc1ccc(C)c(OCC(=O)Nc2cc(NC(=O)COc3cc(C)ccc3C)cc(C(=O)O)c2)c1	?	9	-13	50µM*	?	18%
OCCNCCOc1ccccc1F	-7%	3	1	5%	0%	33%
O=[N+]([O-])c1nn(-c2ccc(Cl)cc2)n(O)c1=NCc1ccccc1	?	-5	-12	8%	?	-11%
O=C(Oc1c(Cl)cc(Cl)c2cccnc12)c1cccs1	38%	-82*	-67*	5%	24%	125%
O=C(N/N=C/C=C/c1ccco1)C(O)c1ccccc1 (stereo not drawn)	56µM*	0	-7	.	.	-6%
COc1ccc(C(=O)OC(C)CN2CCOCC2)cc1 (stereo not drawn)	8%	.	5	.	-4%	41%
COc1ccc(NCc2ccc(OC)c(Cn3ccnc3)c2)c(OC)c1	40µM*	6	?	.	50µM*	?
CCn1c2ccccc2c2n[nH]c(=S)nc21	-19%	.	?	.	-24%	8%
CCc1cccc(NC(=O)c2cn3c4c(ccc(Cl)c4c2=O)OC(C)C3)c1 (stereo not drawn)	-30%	.	.	-14%	-6%	13%
CCN(c1ccccc1)S(=O)(=O)c1ccc(Cl)c(NC(=O)CNCc2ccccc2OC)c1	3.2µM*	1	1	2%	.	?
SMILES	JMJD2A Tudor inh	CtBP-E1A blk	Six1-Eya2 inh	TDP1 inh	BAZ2B inh	HP1b chromo inh
Fc1ccccc1-c1n[nH]c(=S)n1/N=C/c1c[nH]c2ccccc12	35µM*	4	?	6%	?	-3%
CCN(CCNCC(O)COCc1ccc(Cl)cc1)c1cccc(C)c1 (stereo not drawn)	0.89µM*	-21	-14	3%	20µM*	40µM*
O=C(O)CCc1ccc(S(=O)(=O)Nc2cc(C(F)(F)F)ccc2N2CCCC2)cc1	?	-1	1	18µM*	79µM*	2%
CCOC(=O)Cc1csc(NC(=O)Cc2cccs2)n1	45µM*	0	0	-8%	50µM*	5%
CCCOc1ccc(/C=N/Nc2ccccc2[N+](=O)[O-])c(O)c1	-21%	-28	-28	8%	?	-31%
COc1ccc(-c2cc(C(C)=O)c(C)n2CCC(=O)Nc2ccc(C)c(Cl)c2)cc1	-4%	.	.	2%	0%	24%
O=C(COc1ccc(Br)cc1)N/N=C1/SCC(=O)N1Cc1ccco1	16µM*	0	1	-8%	?	?
COc1cc(/C=C(/C#N)C(=O)Nc2ccccc2)ccc1OCc1ccc(C(=O)O)cc1	56µM*	.	0	-13%	56µM*	-10%
Cc1ccc(-c2nnc(Nc3ccc(O)cc3)c3ccccc23)cc1S(=O)(=O)NCC1CCCO1 (stereo not drawn)	-32%	.	.	.	?	-4%
CC(=O)Nc1nc(C)c(-c2csc(Nc3cccc(C(C)=O)c3)n2)s1	-29%	.	?	.	-39%	-8%
COc1cc(OC)c(-c2c3cc(O)c(=O)cc-3oc3cc(O)c(O)cc23)cc1OC	1.1µM*	0	?	8%	1.1µM*	-90%
C#CCOCCOCCOCCNc1nc(N2CCN(C(=O)[C@H](CC(N)=O)n3cc(C(N)[C@H](C)CC)nn3)CC2)nc(N2CCN(C(=O)[C@H](CC(N)=O)n3cc(C(N)[C@@H](C)CC)nn3)CC2)n1 (stereo partly drawn)	22µM*	-9	-15	0%	.	33%
C=CCc1cc(OC)ccc1OCC(O)CN1CCN(c2ccc(OC)cc2)CC1 (stereo not drawn)	45µM*	?	?	9%	35µM*	-42%
O=C(NC1CCCCCC1)c1c(O)c2ccccc2[nH]c1=O	-27%	-1	9	2%	-7%	8%
CC(C)(C)OC(=O)N1CCC[C@H]1C(=O)N1CCC[C@H]1C(=O)NCc1ccc(F)cc1F	.	2	-2	.	.	.
CC(=O)c1c(C)nc2ccccc2c1N	-10%	-4	11	0%	12%	32%
O=C(O)c1cccc2c1C(=O)c1ccccc1-2	-2%	2	9	6%	-8%	12%
O=C(CSc1nc2ccccc2nc1Cc1ccccc1)N1CCCc2ccccc21	-1%	.	.	3%	0%	40%[57 µM]
CCOC(=O)c1c(C)[nH]c(C(=O)N/N=C/c2ccc(OC)c(OC)c2)c1C	-7%	.	-1	4%	-16%	36%
Cc1ccccc1CN1C(=O)/C(=C\c2ccc(C(=O)NCCN3CCOCC3)cc2)Sc2ccccc21	?	-18	-14	7%	-39%	-14%

Compound activity: PubChem BioAssay, National Center for Advancing Translational Sciences (NCATS)
